Screening data from PubChem.
A selection: hits, their analogues and other compounds. The true share with any hit is near 4.6%.
NLRP3 yeast inh: NALP3 inhibition in yeast. Yeast reconstituted NLRP3/ASC/caspase-1, beta-gal luminescence, 24 h. inhibition, % at 10 µM. 330,000 tested, 0.39% active. AID 2825;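 active = inhibition of 50% or more; inactive = inhibition below 50%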;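 also: plate controls were induced DMSO wells for no effect and uninduced yeast grown without galactose for full effect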
TIM10 inh: TIM10 yeast growth inhibition | AID 463195 | inhibition, % at 10 µM | 330,000 tested, 1.4% active | S. cerevisiae TIM10 strain growth, BacTiter-Glo luminescence, 24 h;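 active = inhibition of 40% or more at the single tested concentration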;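 also: wild-type TIM10 isogenic control strain grown at permissive 25 °C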
PfHsp90 set2: inhibits growth of yeast expressing Plasmodium falciparum Hsp90; S. cerevisiae expressing PfHsp90, BacTiter-Glo ATP, 48 h; yeast lacking PDR1 and PDR3 efflux regulators; inhibition, % at 9.4 µM; 310,000 tested, 0.32% active;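 active = every replicate shows inhibition above about 80%, whatever the replicate mean, limit read from the data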;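 also: 0% = DMSO neutral controls and 100% = 20 µM radicicol positive controls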
tim23-1 inh: growth inhibitors of tim23-1 mutant yeast; 330,000 tested, 1.3% active; inhibition, % at 20 µM; S. cerevisiae tim23-1 growth, BacTiter-Glo luminescence, 24 h;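 active = growth inhibition of the mutant yeast at or above 50%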;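 also: temperature-sensitive mutant grown at 25 °C; plate controls were DMSO-treated mutant yeast for no effect and medium wells lacking yeast for full effect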
SKKanGAS inh: inhibitors of SKKanGAS S. pyogenes growth in kanamycin (SK-promoter or general growth effect). BacTiter-Glo, 6 h. AID 1662. 300,000 tested, 1.3% active. inhibition, % at 7.5 µM;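 active = mean replicate score, as percent of positive control median, at least 50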;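 also: strain carries kanamycin resistance gene driven by streptokinase promoter and grows in 40 µg/ml kanamycin; loss of luminescence reflects streptokinase promoter inhibition or plain growth inhibition; 0% = median of DMSO wells and 100% = positive control at its reference dose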
tim10-1 inh: inhibits growth of tim10-1 mutant yeast. AID 463190. inhibition, % at 20 µM. 330,000 tested, 2.2% active. S. cerevisiae tim10-1 ts strain growth, BacTiter-Glo, 24 h;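 active = inhibition of at least 40%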;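 also: mutant grown at 25 °C; 0% = DMSO wells with yeast and 100% = wells holding no yeast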
tim10-1 conf: confirmation of tim10-1 mutant yeast growth inhibitors | shares compounds with tim10-1 inh | S. cerevisiae tim10-1 ts strain growth, BacTiter-Glo, 24 h | inhibition, % at 20 µM | 7,400 tested, 56% active | AID 463213;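 active = inhibition of yeast growth at or above a set limit in either of two repeat tests at 20 µM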;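 also: tim10-1 mutant grown at permissive 25 °C to find synthetic lethal compounds; 0% = DMSO yeast wells and 100% = medium wells without yeast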
Active calls of the source: *; ? = inconclusive; / = no result given.

SMILES | NLRP3 yeast inh | TIM10 inh | PfHsp90 set2 | tim23-1 inh | SKKanGAS inh | tim10-1 inh | tim10-1 conf
COc1ccccc1-n1cc2c([N+](=O)[O-])cc([N+](=O)[O-])cc2n1 | 18 | 31 | 4 | 45 | 11 | 49* | 38*
CC(OC(=O)c1ccc([N+](=O)[O-])s1)C(=O)NC1CCCCC1C (stereo not drawn) | 9 | 39 | / | 19 | / | 47* | 39*
CCOC(=O)c1ccc(NC(=O)c2c(NC(=O)CCC(=O)O)sc3c2CCCCC3)cc1 | 3 | 28 | 3 | 26 | 8 | 40* | 31*
Cc1nnnn1/C(=C\c1ccccc1)C(=O)OCC(=O)NC(C)(C)C | 16 | 31 | 18 | 45 | -1 | 45* | 34*
Cc1ccc(/C(N)=N/OC(=O)C(C)c2ccc([N+](=O)[O-])cc2)cc1 (stereo not drawn) | -9 | 38 | 3 | 42 | 1 | 46* | 51*
O=C(CSCC(=O)N1CCCCC1)Nc1nc(-c2ccc(Cl)s2)cs1 | 5 | 22 | 108* | 43 | -8 | 41* | 36*
C/C=C1\COC(C(=O)NCc2ccccc2)(C(F)(F)F)C=C1C=C(C)C (stereo not drawn) | 10 | 11 | 16 | 31 | 10 | 5 | /
Cc1cccc(-c2onc3ccc(C(=O)/C=C/N(C)C)cc23)c1 | 27 | 12 | ? | 27 | 8 | 48* | 28
O=S(=O)(Nc1ccc2c(c1)oc1ccccc12)N1CCCC1 | 12 | 39 | 18 | 22 | -7 | 48* | 27
CC(=O)Nc1ccc2c(c1)nc(C)n2-c1ccccc1 | 22 | -6 | -11 | -7 | -4 | -9 | /
Cc1cc(OCC(=O)Nc2sc3c(c2C#N)CC(C)(C)NC3(C)C)c(C(C)C)cc1Cl | 26 | 18 | -11 | 25 | 10 | 47* | 24
COc1ccc(NS(=O)(=O)c2cccc(C(=O)NNC(=O)CNC(=O)c3cccc(C)c3)c2)cc1 | 8 | -4 | 12 | -6 | -10 | -13 | /
Cc1ccc(CNC(=O)COC(=O)c2nc(-c3ccccc3)oc2C)cc1 | 37 | -4 | -99 | 28 | / | -3 | /
CCOC(=O)[C@@H]1[C@H]2COc3cc(OC)ccc3[C@H]2N2C(=O)N(c3ccc(C)cc3)C(=O)[C@@]12C | -4 | 12 | -13 | 17 | 16 | 28 | /
CCNC(=S)NNC(=O)c1cc(-c2cccc(OCC)c2)nc2ccccc12 | 7 | 15 | -32 | 22 | 5 | 37 | /
COc1ccc(S(=O)(=O)n2nc(OC(=O)c3cccs3)cc2NC(=O)c2cccs2)cc1 | 18 | -5 | -29 | 8 | -3 | 45* | 30*
O=C(Oc1ccc2ccc(=O)oc2c1)c1ccco1 | 14 | 30 | 19 | 31 | 2 | 46* | 20
C[C@@]12C(=O)Nc3cc(Cl)ccc3C(=O)N1[C@H]1c3ccccc3OC[C@@H]1[C@@H]2c1ccccc1 | 16 | 7 | 7 | 34 | / | 23 | /
O=c1cnc2cc([N+](=O)[O-])ccc2[nH]1 | 4 | 3 | 10 | -14 | -15 | 4 | /
CCOC(=O)C1=C(C)N=c2s/c(=C\c3ccc(OCC(=O)O)cc3)c(=O)n2C1c1ccccc1 (stereo not drawn) | 22 | 8 | 8 | 22 | 16 | 29 | /
Cc1c(C(=O)C(=O)N2CCCc3ccccc32)c2ccccc2n1C | -2 | 16 | 22 | 29 | 1 | 43* | 24
O=[N+]([O-])c1cc(/C=N\O)ccc1Oc1ccc(F)cc1 | 10 | 15 | 9 | 42 | 5 | 46* | 20
Cc1ccc(S(=O)(=O)NCC(=O)OCC(=O)NC2CCCCC2)cc1 | 5 | 1 | -15 | -2 | / | -9 | /
N#Cc1nc(-c2ccccc2Cl)oc1NCc1ccco1 | 8 | -4 | -60 | 42 | 3 | 40* | 29
CCOc1cc(C#N)ccc1OCC(=O)N1CCN(C(=O)c2cccs2)CC1 | 5 | 1 | 6 | 13 | / | 6 | /
SMILES | NLRP3 yeast inh | TIM10 inh | PfHsp90 set2 | tim23-1 inh | SKKanGAS inh | tim10-1 inh | tim10-1 conf
Cc1ccc2sc(NC(=O)C3CC3)nc2c1C | 27 | 31 | 32 | 42 | 3 | 46* | 3
C=CCN1C(=O)/C(=C2\SC(N3CCOCC3)=NC2=O)c2cc(Br)ccc21 | 23 | 29 | 2 | 41 | 38 | 51* | 8
Cc1ccc(OCCOc2cccc(Br)c2)c([N+](=O)[O-])n1 | 23 | -2 | -4 | 39 | 3 | 54* | 40*
CC(OC(=O)CCOc1ccccc1)C(=O)NC1CC1 (stereo not drawn) | 8 | -4 | -4 | 11 | 1 | 1 | /
O=C(CN1CCN(S(=O)(=O)c2ccc(Cl)cc2)CC1)Nc1ccc2c(c1)CCC2 | 8 | 22 | -7 | 44 | 2 | 50* | 40*
CN(C)C(=O)CSc1nnc(-c2cc(-c3cccs3)nc3ccccc23)o1 | 31 | 32 | 10 | 34 | 34 | 40* | 38*
CCOC(=O)C1=C(CSc2nc(-c3ccncc3)ccc2C#N)OC(N)=C(C#N)C1c1ccc(OC)cc1 (stereo not drawn) | 12 | 21 | 15 | 48 | 7 | 45* | 23
COc1cc(OC)cc(C(=O)NC2=NCCS2)c1 | 11 | 11 | 9 | 7 | -4 | 9 | /
Cc1ccc(C(=O)Nc2ccc(-c3csc(C)n3)cc2)cc1 | 21 | 23 | 7 | -14 | -5 | -8 | /
Cc1ccc(C)c(NC(=O)c2ccccc2O)c1 | 49 | -4 | -19 | 34 | -8 | 5 | /
COc1ccc(C(C[N+](=O)[O-])c2c(C)cc3ccccn23)cc1 (stereo not drawn) | 14 | 9 | -9 | 47 | -1 | 30 | /
O=C(CCS(=O)(=O)c1ccccc1)Nc1nc(-c2ccccn2)cs1 | 1 | -13 | -10 | 10 | -8 | 10 | /
CCCCCCSc1ccc([C@H]2N[C@@](C)(C(=O)OC)[C@H]3C(=O)N(C)C(=O)[C@@H]23)cc1 | 18 | 29 | -1 | 38 | 8 | 44* | 35*
O=C(NCc1cccs1)c1cc(-c2ccccc2)nc2ccccc12 | 11 | 5 | 16 | 12 | 3 | -14 | /
CCN(CC)c1ncn(Cc2c(Cl)cccc2Cl)c2ncnc1-2 | 11 | 9 | -21 | 39 | 23 | 42* | 36*
O=[N+]([O-])c1ccccc1N/N=C/c1c[nH]c2ccccc12 | 37 | 33 | 10 | 33 | 12 | 69* | 57*
COc1ccc(CC(=O)NNC(=S)Nc2ccccc2)cc1Cl | 16 | 1 | / | 3 | -5 | 8 | /
CC1C(=O)C(C)(C)C(=O)OC1c1ccccc1 (stereo not drawn) | 4 | 13 | 2 | 11 | -1 | 1 | /
O=C(N/N=C/c1ccc(Cl)cc1Cl)c1ccncc1 | 13 | -5 | -1 | 14 | -1 | 5 | /
C/C(=N\NC(=S)NCCc1ccccc1)c1ccc(O)cc1O | 17 | 30 | 0 | 33 | -8 | 43* | 3
Cc1cc(Cl)ccc1OCC(=O)NNC(=O)c1ccco1 | 9 | -6 | -11 | 0 | -2 | -3 | /
